# Results published in PubChem BioAssay (EPA / NIEHS).
# Where “and” joins values, the source holds several entries; their conditions need not be identical. Equal values may be shown once. Results filed as inconclusive are left out. Where a structure was tested more than once in an assay, its records may differ in their call. Calls of active or inactive are those of the source. The calls were made as follows: active = hit-call score of the fitted dose curve at least 0.9, where 1 is the maximum; inconclusive = response in the unintended direction; inactive = score below 0.9.
# Columns and labels:
# [1] = TOX21_p53_BLA_p2_viability: Viability Assessment in the Tox21 HCT-116 p53 Agonism Beta-lactamase Assay, Phase 2 (AID 2283591);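 also: actives lower the ATP signal meaning cytotoxicity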
# Method in brief: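 HCT116 p53-bla cells, 4000/well, dosed after 5 h plating (217-fold dilution of DMSO stocks) and incubated 16 h at 37C. Viability taken as cellular ATP by CellTiter-Glo luminescence after 30 min RT; signal loss marks cytotoxicity.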
# [2] = target: Cellular tumor antigen p53 (Homo sapiens) (UniProt P04637); assay: TOX21_p53_BLA_p2_ratio: Tox21 HCT-116 p53 Agonism Beta-lactamase Assay, Ratio, Phase 2 (AID 2283592)
# Method in brief: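 Plated HCT116 p53-bla cells (4000/well) received compound after 5 h, then 16 h at 37C/5% CO2. CCF4-AM added, 2 h RT. Ratio of 460 to 530 nm emission taken as the p53 reporter signal.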
# [3] = TOX21_p53_BLA_p3_viability: Viability Assessment in the Tox21 HCT-116 p53 Agonism Beta-lactamase Assay, Phase 3 (AID 2283593);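 also: cells exposed to compound for 16 h before reading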
# Method in brief: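 HCT116 cells, 4000/well, dosed 5 h after plating by pin transfer (217-fold dilution from DMSO stock) and incubated 16 h at 37C, 5% CO2. Viability read as ATP luminescence with CellTiter-Glo after 30 min at room temperature.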
# [4] = target: Cellular tumor antigen p53 (Homo sapiens) (UniProt P04637); assay: TOX21_p53_BLA_p3_ratio: Tox21 HCT-116 p53 Agonism Beta-lactamase Assay, Ratio, Phase 3 (AID 2283596)
# Method in brief: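 Cells were seeded at 4000/well, rested 5 h at 37C, then dosed with DMSO compound solutions (217-fold dilution) for 16 h. CCF4-AM substrate was loaded for 2 h at room temperature, and the 460/530 nm emission ratio was fitted for gain of signal versus DMSO.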
# [5] = TOX21_p53_BLA_p4_viability: Viability Assessment in the Tox21 HCT-116 p53 Agonism Beta-lactamase Assay, Phase 4 (AID 2283597);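 also: hits lower the luminescence signal meaning cytotoxicity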
# Method in brief: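 Readout: ATP luminescence (CellTiter-Glo), measured 30 min after reagent addition at RT. The reagent followed a 2 h CCF4-AM incubation, and the cells had been exposed to compound for 16 h at 37C.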
# [6] = target: Cellular tumor antigen p53 (Homo sapiens) (UniProt P04637); assay: TOX21_p53_BLA_p5_ratio: Tox21 HCT-116 p53 Agonism Beta-lactamase Assay, Ratio, Phase 5 (AID 2283599)
# Method in brief: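 HCT-116 p53-bla cells (4000/well) plated 5 h, dosed with compound (217-fold DMSO dilution) for 16 h at 37 C; CCF4-AM substrate 2 h at room temperature. Activity is the 460/530 nm emission ratio (405 nm excitation), fitted in gain-of-signal direction versus DMSO.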
# [7] = TOX21_p53_BLA_p5_viability: Viability Assessment in the Tox21 HCT-116 p53 Agonism Beta-lactamase Assay, Phase 5 (AID 2283600)
# Method in brief: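 Workflow: seed 4000 cells per well, wait 5 h, add compounds (DMSO, 217-fold dilution), incubate 16 h, load CCF4-AM 2 h, add CellTiter-Glo, read luminescence after 30 min.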
# [8] = target: Cellular tumor antigen p53 (Homo sapiens) (UniProt P04637); assay: TOX21_p53_BLA_p4_ratio: Tox21 HCT-116 p53 Agonism Beta-lactamase Assay, Ratio, Phase 4 (AID 2283601)
# Method in brief: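 HCT-116 p53 beta-lactamase reporter cells (4000/well) preincubated 5 h, then compound (217-fold dilution of DMSO stock) for 16 h at 37C. CCF4-AM substrate added 2 h at room temperature; 460/530 nm emission ratio fitted upward versus DMSO.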
# [9] = target: Thyroid hormone receptor alpha (Rattus norvegicus) + Thyroid hormone receptor beta (Rattus norvegicus) (UniProt P18113+P63059); assay: TOX21_TR_LUC_GH3_Antagonist_Followup: Tox21 GH3 Thyroid Hormone Receptor Antagonism Luciferase Follow-Up Assay (AID 2283942)
# Method in brief: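 Luminescence read-out (ONE-Glo, 30 min at room temperature) in GH3 reporter cells challenged with 1.0 nM T3 final. Compounds ran at 92 uM to 5nM over 15 concentrations for 24 h; DMSO served as negative control and baseline.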
# THRB (gene 7068) [10] = target: THRB (gene 7068) (UniProt P10828); assay: TOX21_TRB_BLA_Antagonist_Followup_ratio: Tox21 Thyroid Hormone Receptor beta Antagonism Beta-lactamase (BLA) Follow-Up Assay, Ratio (AID 2283958)
# Method in brief: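 Using charcoal-stripped 2% FBS medium, human TRβ-LBD/GAL4 reporter HEK293T cells received test compounds for 18 h. The endpoint is the cleaved-to-uncleaved substrate ratio (460/530 nm).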
# [11] = TOX21_TRB_BLA_Antagonist_Followup_viability: Viability Assessment in the Tox21 Thyroid Hormone Receptor beta Antagonism Beta-lactamase (BLA) Follow-Up Assay (AID 2283961)
# Method in brief: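 TRβ-bla HEK293T (human TRβ LBD fused to GAL4 DBD), 3,000 cells/well, 2% charcoal-stripped FBS, phenol red-free medium; 18 h compound exposure, 37C; CellTiter-Glo 30 min RT; luminescence, loss-of-signal readout.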
# THRB (gene 7068) [12] = target: THRB (gene 7068) (UniProt P10828); assay: TOX21_TRB_COA_Antagonist_Followup_ratio: Tox21 Thyroid Hormone Receptor beta Antagonism through Coactivator Recruitment Follow-Up Assay, Ratio (AID 2283967)
# Method in brief: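 GST-TRb LBD 5.0 nM + 0.10% BSA, compound added; fluorescein-SRC-2 peptide 200 nM, Tb-anti-GST Ab 2 nM. TR-FRET, ex 340 / em 520:495 ratio. Norm: DMSO 0%, T3 100%.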
# [13] = target: Retinoic acid receptor RXR-alpha (Homo sapiens) (UniProt P19793); assay: TOX21_TR_RXR_BLA_Antagonist_Followup_ratio: Tox21 Thyroid Hormone Receptor beta Retinoid X Receptor alpha (RXRa) Antagonism Beta-lactamase (BLA) Follow-Up Assay, Ratio (AID 2283972)
# Method in brief: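 HEK293T RXRa-bla, 2% charcoal-stripped FBS medium, 16 h compound exposure at 37C, qHTS 11 conc x3. CCF4 FRET ratio ch2/ch1 (460:530), DMSO = baseline, loss-of-signal fit.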
# Sequence of Cellular tumor antigen p53 (Homo sapiens) (P04637 whole entry, looked up): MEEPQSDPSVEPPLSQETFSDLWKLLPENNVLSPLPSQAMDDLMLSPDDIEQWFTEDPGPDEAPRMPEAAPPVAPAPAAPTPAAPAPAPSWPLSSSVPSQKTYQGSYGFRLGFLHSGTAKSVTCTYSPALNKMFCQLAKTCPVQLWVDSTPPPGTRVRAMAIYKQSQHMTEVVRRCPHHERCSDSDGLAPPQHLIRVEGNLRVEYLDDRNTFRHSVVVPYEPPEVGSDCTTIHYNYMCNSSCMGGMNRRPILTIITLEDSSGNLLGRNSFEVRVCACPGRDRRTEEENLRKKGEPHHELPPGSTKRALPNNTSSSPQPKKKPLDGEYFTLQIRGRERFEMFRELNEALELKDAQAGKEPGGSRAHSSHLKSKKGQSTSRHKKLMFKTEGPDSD
# Sequence of THRB (gene 7068) (P10828 whole entry, looked up, the tested form may be a part): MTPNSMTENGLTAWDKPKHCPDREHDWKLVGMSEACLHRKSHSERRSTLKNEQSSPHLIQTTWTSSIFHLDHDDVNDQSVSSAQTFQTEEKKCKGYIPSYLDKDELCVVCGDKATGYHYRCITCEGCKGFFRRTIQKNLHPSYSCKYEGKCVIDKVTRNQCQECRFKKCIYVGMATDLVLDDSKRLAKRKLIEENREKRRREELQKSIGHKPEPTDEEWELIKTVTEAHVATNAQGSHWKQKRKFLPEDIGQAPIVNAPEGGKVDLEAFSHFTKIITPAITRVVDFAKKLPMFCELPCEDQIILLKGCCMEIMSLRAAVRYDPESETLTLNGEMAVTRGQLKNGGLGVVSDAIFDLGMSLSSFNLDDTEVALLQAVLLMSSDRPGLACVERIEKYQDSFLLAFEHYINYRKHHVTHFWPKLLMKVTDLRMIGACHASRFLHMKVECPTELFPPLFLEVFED
# Sequence of Retinoic acid receptor RXR-alpha (Homo sapiens) (P19793 whole entry, looked up): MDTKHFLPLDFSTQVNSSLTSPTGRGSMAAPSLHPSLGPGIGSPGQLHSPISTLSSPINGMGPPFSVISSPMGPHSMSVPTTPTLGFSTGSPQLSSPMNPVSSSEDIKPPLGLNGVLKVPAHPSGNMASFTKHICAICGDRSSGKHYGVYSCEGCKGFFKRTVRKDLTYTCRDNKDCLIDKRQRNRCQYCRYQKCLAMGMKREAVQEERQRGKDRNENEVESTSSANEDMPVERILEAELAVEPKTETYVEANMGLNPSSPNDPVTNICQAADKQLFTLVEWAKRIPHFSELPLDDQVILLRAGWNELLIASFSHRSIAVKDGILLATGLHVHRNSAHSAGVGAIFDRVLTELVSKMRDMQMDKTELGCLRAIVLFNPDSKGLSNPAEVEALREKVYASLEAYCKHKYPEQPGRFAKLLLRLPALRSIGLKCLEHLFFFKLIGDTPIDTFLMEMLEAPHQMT
compound,measurement,setting,value
O=C(O)c1ccc(S(=O)(=O)N(Cl)Cl)cc1,outcome,[1],inactive
same,AC50,[2],64.5 µM (active)
same,outcome,[2],inactive
same,outcome,[3],inactive
same,outcome,[4],inactive
same,outcome,[5],inactive
same,outcome,[6],inactive
same,outcome,[7],inactive
same,outcome,[8],inactive
COc1cc(/C=C/C(=O)O[C@H]2CC[C@]34C[C@]35CC[C@]3(C)[C@@H]([C@H](C)CCC=C(C)C)CC[C@@]3(C)[C@@H]5CC[C@H]4C2(C)C)ccc1O,outcome,[1],inactive
same,outcome,[2],inactive
same,AC50,[3],26.8 µM (active)
same,outcome,[3],inactive
same,AC50,[4],23 µM (active)
same,outcome,[4],inactive
same,outcome,[5],inactive
same,AC50,[6],13.3 µM (active)
same,outcome,[6],inactive
same,outcome,[7],inactive
CCc1nn(CCCN2CCN(c3cccc(Cl)c3)CC2)c(=O)n1CCOc1ccccc1,outcome,[1],inactive
same,outcome,[2],inactive
same,AC50,[3],18.9 µM (active)
same,outcome,[3],inactive
same,outcome,[4],inactive
same,AC50,[5],23 µM (active) and 14.9 µM (active)
same,outcome,[6],inactive
same,outcome,[7],inactive
same,outcome,[8],inactive
C=Cc1ccc(S(=O)(=O)O)cc1,outcome,[1],inactive
same,outcome,[2],inactive
same,outcome,[3],inactive
same,outcome,[4],inactive
same,AC50,[5],46.1 µM (active)
same,outcome,[5],inactive
same,outcome,[6],inactive
same,outcome,[7],inactive
same,outcome,[8],inactive
Oc1cccc(-c2c3nc(c(-c4cccc(O)c4)c4ccc([nH]4)c(-c4cccc(O)c4)c4nc(c(-c5cccc(O)c5)c5ccc2[nH]5)CC4)C=C3)c1,AC50,[1],20.2 µM (active) and 17.5 µM (active)
same,AC50,[2],26.1 µM (active) and 33.8 µM (active)
same,AC50,[3],35.7 µM (active)
same,outcome,[3],inactive
same,AC50,[4],37.4 µM (active)
same,outcome,[4],inactive
same,AC50,[5],17 µM (active) and 33.2 µM (active)
same,AC50,[6],37.1 µM (active) and 38.3 µM (active)
same,AC50,[7],42.9 µM (active)
same,outcome,[7],inactive
same,AC50,[8],24.5 µM (active) and 36.4 µM (active)
CCC[C@@H]1C[C@@H](C(=O)N[C@@H]([C@H]2O[C@H](SC)[C@H](O)[C@@H](O)[C@H]2O)[C@@H](C)O)N(C)C1,outcome,[1],inactive
same,outcome,[2],inactive
same,outcome,[3],inactive
same,outcome,[4],inactive
CSc1ccc2c(c1)N(CCC1CCCCN1C)c1ccccc1S2 (stereo not given),AC50,[1],37 µM (active) and 75.4 µM (active)
same,AC50,[2],43.6 µM (active) and 79 µM (active)
same,AC50,[3],73 µM (active)
same,outcome,[3],inactive
same,outcome,[4],inactive
same,AC50,[5],35.8 µM (active) and 59.3 µM (active)
same,AC50,[6],43.3 µM (active) and 86 µM (active)
same,AC50,[7],43.8 µM (active) and 85.2 µM (active)
same,AC50,[8],43.4 µM (active) and 82.3 µM (active)
O=C(CCCCCCC(=O)Nc1ccccc1)NO,outcome,[1],inactive
same,AC50,[2],420 nM (active) and 686 nM (active)
same,outcome,[3],inactive
same,AC50,[4],0.874 µM (active)
same,outcome,[4],inactive
same,AC50,[5],4.47 µM (active) and 7.11 µM (active)
same,AC50,[6],1.08 µM (active) and 842 nM (active)
same,outcome,[7],inactive
same,AC50,[8],904 nM (active) and 534 nM (active)
same,AC50,[9],5.8 µM (active)
same,outcome,THRB (gene 7068) [10],inactive
same,outcome,[11],inactive
same,outcome,THRB (gene 7068) [12],inactive
same,outcome,[13],inactive
